target: Shiga toxin 2 (Escherichia coli O157:H7) (UniProt P09385+P09386); experiment: E. coli 0.157:H7 Shiga Toxin SOP - stx2 screening assay; format: functional; set-up: scale not given: direction of the effect not stated beside the values; conditions: 30 µM

Row | SMILES | Percent Effect
1 | CCN1C(=O)CCCC12CCCN(C(=O)c1conc1C)C2 (stereo not given) | 1.9%
2 | Cn1cc(-c2nnn3c2COC(CNCc2nccs2)C3)cn1 (stereo not given) | -39.2%
3 | NCC1CN(c2nc(-c3ccccc3)nc3c2CCNCC3)CCO1 (stereo not given) | -22.2%
4 | CC(CNCc1ccncc1)Oc1ccccn1 (stereo not given) | -57%
5 | O=C(N1CCOCC1)[C@@]12CCO[C@@H]1CCN(Cc1ccccc1F)C2 | -21.7%
6 | COc1cccc(S(=O)(=O)N2CCn3cnc(COCC4CC4)c3C2)c1 | 1.15%
7 | c1cncc(C2COC3(CCN(CC4CC4)CC3)C2)c1 (stereo not given) | -13.1%
8 | CN1CCN(c2ncnc3c2c(C(=O)NC2CC2)c2ccccn23)CC1 | -14.4%
9 | Cc1nc(CN2CCOC(Cn3cncn3)C2)nc2ccccc12 (stereo not given) | 16.4%
10 | COc1ccccc1OC1CCN(Cc2cnc(N(C)C)nc2)CC1 | 17.9%
11 | CCC(=O)Nc1nnc(CCCOc2ccccc2)s1 | -12%
12 | O=C(NCCc1cccc(F)c1)NCC(O)c1cccc(F)c1 (stereo not given) | 32.2%
13 | CN(c1ccc(F)c(F)c1)S(=O)(=O)c1cc(C(=O)O)cs1 | 20.8%
14 | CCc1nnc2n1CCN(CC(=O)Nc1sccc1C#N)C2 | 24.4%
15 | CC(=O)N1CCN(c2cc(-c3ccccc3)nc3c(C)c(C)nn23)CC1 | -33.1%
16 | CN1CC(=O)N(c2cnn(C)c2)CC12CCN(Cc1nccn1C)C2 (stereo not given) | -23.4%
17 | CCOCC1CN(C(=O)CS(C)(=O)=O)Cc2cnn(C)c21 (stereo not given) | -6.98%
18 | Cc1cc(CN2CCOC(CN(C)c3cccnn3)C2)no1 (stereo not given) | 18.5%
19 | O=S(=O)(NCCN1CCCCC1Cn1cncn1)c1ccccc1 (stereo not given) | 5.96%
20 | Cc1cc(OCC(=O)NS(=O)(=O)c2c(C)noc2C)ccc1Cl | 13.3%
